Compounds without any hit were thinned out: in the full panel of roughly 79,000, 15% have a hit. Cut-off read from the data, not from the text of the source: active = growth inhibition above about 70%; inactive = the rest.
What was measured:
[1] = NCI Yeast Anticancer Drug Screen. Data for the rad50 strain (AID 155);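 note: 0% = growth of vehicle-only cultures of the same strain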; settings: S. cerevisiae rad50 strain growth inhibition; at 50.0 µM; hits give high values
In short: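 Genetically altered yeast (DNA repair pathway); compound treatment; growth inhibition vs vehicle ctrl.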

[2] = NCI Yeast Anticancer Drug Screen. Data for the mec2-1 strain (AID 157); settings: S. cerevisiae mec2-1 strain, at 50.0 µM, hits give high values
In short: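 Using mec2-1 yeast: add compound, measure growth, express inhibition versus vehicle-treated cultures.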

[3] = NCI Yeast Anticancer Drug Screen. Data for the sgs1 mgt1 strain (AID 161);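 note: 0% = growth of cultures given vehicle only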; settings: S. cerevisiae sgs1 mgt1 strain, at 50.0 µM, hits give high values
In short: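 Growth of a repair-deficient yeast mutant was monitored after compound treatment and expressed as inhibition relative to vehicle-treated cultures.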

[4] = NCI Yeast Anticancer Drug Screen. Data for the cln2 rad14 strain (AID 165);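 note: 0% = growth equal to vehicle treated cultures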; settings: S. cerevisiae cln2 rad14 strain, at 50.0 µM, hits give high values
In short: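 Yeast strain cln2 rad14, bearing defects in cell cycle control and DNA repair, serves as the test system; values reflect growth inhibition compared with vehicle.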

[5] = NCI Yeast Anticancer Drug Screen. Data for the bub3 strain (AID 167); settings: S. cerevisiae bub3 mutant strain, at 50.0 µM, hits give high values
In short: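 Yeast carrying a defined mutation is treated with each compound, and growth is compared with that of vehicle-exposed cells to give inhibition.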

[6] = NCI Yeast Anticancer Drug Screen. Data for the mlh1 rad18 strain (AID 175); settings: S. cerevisiae mlh1 rad18 strain growth inhibition; at 50.0 µM; hits give high values
In short: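 Steps: expose repair-defective yeast to compound; measure growth; express inhibition against vehicle-treated controls.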

Measured: growth inhibition

O=C1COc2ccccc2OCCOCCOc2ccccc2OC1
inactive: [1] 11.2% | [2] -2.9% | [3] -2.7% | [4] -12.2% | [5] 2.3% | [6] -14.9%

CC(C)N(C(=O)c1cccc(C(=O)N(C(C)C)C(C)C)c1)C(C)C
inactive: [1] 12.7% | [2] 2.45% | [3] 0.25% | [4] 11.3% | [5] 16.9% | [6] 33.4%

CCOC(=O)Cc1cccnc1N
inactive: [1] -3.15% | [2] -9.45% | [3] -19.9% | [4] -3.9% | [5] 1% | [6] -2.25%

[N-]=[N+]=NC12CC3C4CC5CC3C(C1)C(C5)C4C2
inactive: [1] 10.3% | [2] 0.6% | [3] -6.65% | [4] 10.2% | [5] -6.15% | [6] -8.45%

NC(=O)c1[nH]cnc1N
inactive: [1] 12.6% | [2] 24.9% | [3] 10.4% | [4] 4% | [5] 23.9% | [6] -58.5%

O=[N+]([O-])c1ccc(C2ON2C2CCCCC2)cc1 (centres undefined)
inactive: [1] -0.75% | [2] -2.55% | [3] 18.7% | [4] -22.3% | [5] -10.8% | [6] 5.3%

CC(=O)N=C1N(/C=C2\C(=O)Oc3ccccc3C2=O)C(=O)/C(=C/c2ccc(NC(C)=O)cc2)N1C
inactive: [1] -32.8% | [2] -26.3% | [3] 34.2% | [4] 7.7% | [5] -31.1% | [6] -12.3%

N#CCCN(CCC#N)c1ccc(CC2C(=O)N(c3cccc(S(=O)(=O)O)c3)N=C2C(=O)O)cc1 (centres undefined)
inactive: [1] -19.4% | [2] -26.8% | [3] -23.1% | [4] 6.65% | [5] -15.9% | [6] -32.1%

Nc1ccccc1OCOCOc1ccccc1N
inactive: [1] -11.7% | [2] -17.8% | [3] -7% | [4] -11.4% | [5] -6.3% | [6] -10.3%

COC(=O)C1=C(C)N(NC(=O)c2ccccc2)C(C)(O)C12CCOC2=O (centres undefined)
inactive: [1] 1.25% | [2] -8.35% | [3] 5.85% | [4] -53% | [5] -9.65% | [6] -5.15%

O=[N+]([O-])c1ccccc1S(=O)c1ccccc1 (centres undefined)
inactive: [1] -1.65% | [2] -0.15% | [3] -4.3% | [4] 11.2% | [5] -6.5% | [6] -6.25%

O=C1C(O)C(c2ccccc2)c2ccccc2N1c1ccccc1 (centres undefined)
inactive: [1] 2.2% | [2] 5.35% | [3] 1.8% | [4] -5.9% | [5] -9.75% | [6] 15.1%

COc1ccc(C(=O)NNC(=O)c2ccccc2)cc1
inactive: [1] 11.9% | [2] -42.5% | [3] -14.8% | [4] 10.1% | [5] -1.1% | [6] -14.2%

O=S(=O)(Oc1ccc(Cl)cc1)c1cccc(S(=O)(=O)Oc2ccc(Cl)cc2)c1
inactive: [1] 12.8% | [2] 1.6% | [3] -2.65% | [4] -5.55% | [5] 5.5% | [6] 1.8%

COc1ccc(C(NC(N)=O)c2cc3c(cc2OC(C)=O)OCO3)c(OC)c1 (centres undefined)
inactive: [1] 10.8% | [2] 4.65% | [3] -2.45% | [4] 22.4% | [5] -3.25% | [6] 16.3%

COc1cc(C2c3cc4c(cc3OC(NNC(N)=S)C2C)OCO4)cc(OC)c1OC (centres undefined)
inactive: [1] -4% | [2] -17.4% | [3] 2.5% | [4] -0.2% | [5] 6.95% | [6] -9.9%

O=C1CC(=O)C(C(=O)c2ccccc2)N1 (centres undefined)
inactive: [1] 18.3% | [2] 8.55% | [3] 5.3% | [4] 1.8% | [5] 7.8% | [6] -2.45%

COc1cc(OC)c(C(=O)/C=C/c2ccncc2)cc1C(=O)O
inactive: [1] 10.1% | [2] -14.6% | [3] 16.2% | [4] 13.3% | [5] 19.6% | [6] -5.85%

CC(=O)OC(C(=O)N1CC1)C(OC(C)=O)C(OC(C)=O)C(OC(C)=O)C(=O)N1CC1 (centres undefined)
inactive: [1] 24.1% | [2] 20.9% | [3] 25.4% | [4] 10.1% | [5] 28.6% | [6] 29.3%

CC1CCCCC1(C)O (centres undefined)
inactive: [1] 23.9% | [2] 34.6% | [3] -19.4% | [4] 1.75% | [5] 9% | [6] 11.4%

Cn1c(=O)c2[nH]c(SCc3cccnc3)nc2n(C)c1=O
inactive: [1] -4.35% | [2] -11.1% | [3] 6.85% | [4] -44.9% | [5] 4.7% | [6] -10.6%

CCc1c(-c2ccccc2)[nH]c(=S)c(C#N)c1C
inactive: [1] -8.7% | [2] -1.5% | [3] 26.6% | [4] 2.7% | [5] -1.1% | [6] -3.9%

CCOc1ccc(N2N=C(C)CCC2=O)cc1
inactive: [1] 6.2% | [2] 1.9% | [3] 5.15% | [4] -10.6% | [5] 6.15% | [6] 0.2%

NCCCNC1CCCCC1
inactive: [1] 8.8% | [2] -27.9% | [3] 2.55% | [4] -0.45% | [5] 1.7% | [6] 12.8%

CC1(C)OC(C(F)(F)F)(C(F)(F)F)c2cc(C(C)(C)C)ccc2S1
inactive: [1] -26.9% | [2] -29.8% | [3] -12.7% | [4] -35.4% | [5] -1% | [6] -9.95%

CCCCCCCCCCC(CO)CCCCCCCC (centres undefined)
inactive: [1] -14.8% | [2] 8.85% | [3] 5.85% | [4] -1.55% | [5] -9.45% | [6] 4%

CC1=CCC(=O)[C@]2(C)C(CC(=O)O)[C@]3(C)C4=C(C)C(c5ccoc5)C[C@@H]4O[C@@H]3[C@H](O)[C@@H]12 (some centres undefined)
inactive: [1] 26.5% | [2] -9.6% | [3] 9.65% | [4] 41% | [5] -1.2% | [6] -67.8%

Cc1ccc(C)c(NC(=O)CC/C(=N\NC(=O)c2c(O)ccc3ccccc23)C(C)C(=O)c2ccc(O)cc2)c1 (centres undefined)
inactive: [1] 10.2% | [2] 36.5% | [3] -5.55% | [4] 12.6% | [5] 16.1% | [6] 20.8%

NC(=O)C1=CCCC1
inactive: [1] 6% | [2] -0.1% | [3] 0.5% | [4] 10.2% | [5] 12.8% | [6] -3.3%

CSc1nc(NN)c([N+](=O)[O-])c(SC)n1
inactive: [1] -7.55% | [2] -0.7% | [3] 1.2% | [4] -2.65% | [5] -14.5% | [6] 15.6%

C1=C(N2CCOCC2)/C(=C2\SC(=Nc3ccccc3)C(=Nc3ccccc3)N2c2ccccc2)CC1
inactive: [1] -5.8% | [2] -5.4% | [3] -7.65% | [4] 14.3% | [5] -5.35% | [6] -28.6%

O=C1C=CC(Nc2ccc(Cl)c(Cl)c2)C1Nc1ccc(Cl)c(Cl)c1 (centres undefined)
inactive: [1] 39.5% | [2] 36.1% | [3] 42.8% | [4] 28.6% | [5] 26.7% | [6] 45%

COC(=O)c1nn(-c2ccccc2)c2nc3ccccc3c-2c1C(=O)OC
inactive: [1] 39.8% | [2] 17% | [3] 31% | [4] 18.5% | [5] 20.9% | [6] 36.5%

CC1(CO)CSC(Nc2ccc(Cl)c(Cl)c2)=N1 (centres undefined)
inactive: [1] 19.1% | [2] -12.9% | [3] 37.8% | [4] 32.5% | [5] 20.1% | [6] 19.1%

COc1cc(Br)cc2nc(-c3cccs3)oc12
inactive: [1] -15.3% | [2] -46.9% | [3] -62.2% | [4] -24.6% | [5] -8.1% | [6] -32.5%

CCCCCC(CCCCC)=C(C#N)C(=O)OCC
inactive: [1] -6.15% | [2] 21.1% | [3] 7.55% | [4] -19.4% | [5] 19.9% | [6] 25.8%

CC(=O)NNC(=S)N/C=C(\C#N)c1nc2ccccc2s1
inactive: [1] 22.2% | [2] 12.2% | [3] -17.2% | [4] 18.4% | [5] -10.7% | [6] 12.1%

N#Cc1c2c(c(-c3cccs3)n(C3OC(CO)C(O)C(O)C3O)c1=S)CCc1ccccc1-2 (centres undefined)
inactive: [1] 10.7% | [2] -9.55% | [3] -3.35% | [4] -20.4% | [5] 0.8% | [6] 1.6%

COC(=O)C(C(=O)C(=O)Nc1ccccc1C(C)=O)c1nc2ccc(Cl)cc2[nH]c1=O (centres undefined)
inactive: [1] -31.9% | [2] -16.2% | [3] -12.3% | [4] -4.45% | [5] -19.3% | [6] -14.4%

From PubChem BioAssay (NCI)
